Laboratory results reported in PubChem BioAssay (Tox21).
Several values for one entry are separate records, joined by “and”; a condition that tells them apart may be missing. Equal values may be shown once. Activity calls are given as the source filed them. Unless noted, calls come from the whole dose curve; as a rule, active = well fitted curve in the direction sought with a large enough effect in the repeat runs; inconclusive = weak or mixed curves; inactive = no such curve, though single readings can be large; an effect the other way counts as inactive or inconclusive.

Tests used:
[1] = qHTS assay to identify small molecule antagonists of the thyroid receptor (TR) signaling pathway - cell viability counter screen (AID 743064); note: nearly all actives have a fitted effect of over 50% in size; note: potency is the fitted concentration of half-maximal effect
Procedure, shortened: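 Rat GH3 pituitary tumor cells stably expressing two TR response elements driving luciferase were plated, rested 4 h, then dosed with library compounds and T3 (1 nM final). After 23.5 h at 37 °C, CellTiter-Fluor was added for 30 min and fluorescence recorded.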

[2] = qHTS assay to identify small molecule antagonists of the thyroid receptor (TR) signaling pathway (AID 743065); note: nearly all actives have a fitted effect of over 55% in size; note: potency is the fitted concentration of half-maximal effect
Procedure, shortened: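 GH3.TRE-Luc rat pituitary cells carrying two TR response elements driving luciferase were plated for 4 h, given compound plus 1 nM T3 (final), and incubated 23.5 h at 37 C. ONE-Glo luminescence measured reporter inhibition; CellTiter-Fluor fluorescence tracked cytotoxicity.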

[3] = system: thyroid hormone receptor (rat, GH3 cells); assay: qHTS assay to identify small molecule agonists of the thyroid receptor (TR) signaling pathway (AID 743066; calls by dose curve)
[4] = molecular target: Estrogen receptor (Homo sapiens) (UniProt P03372); assay: qHTS assay to identify small molecule antagonists of the estrogen receptor alpha (ER-alpha) signaling pathway (AID 743069; active = well fitted curve in the direction sought with a large enough effect in the signal ratio in the repeat runs, not every such curve was filed as active; inconclusive = weak or mixed curves, or effect the other way; inactive = no such curve, though single readings can be large or run the other way; the % refers to the signal ratio; note: potency is the fitted concentration of half-maximal effect)
Procedure, shortened: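 A 17beta-estradiol challenge was applied right after compound transfer to ER-alpha-UAS-bla HEK293 cells previously kept in charcoal-stripped serum. Plates stood 18 hr at 37C and 5% CO2; fluorescence was read following 2 hr FRET substrate loading at room temperature.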

[5] = qHTS assay to identify small molecule antagonists of the estrogen receptor alpha (ER-alpha) signaling pathway - cell viability counter screen (AID 743074; calls by dose curve;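 note: HEK293 cells carrying ER-alpha-UAS-bla reporter stimulated with 17beta-estradiol; nearly all actives have a fitted effect of over 45% in size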)
[6] = molecular target: Estrogen receptor (Homo sapiens) (UniProt P03372); assay: qHTS assay to identify small molecule agonists of the estrogen receptor alpha (ER-alpha) signaling pathway (AID 743075; calls by dose curve;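 note: HEK293 GripTite cells with ER-alpha and UAS-driven beta-lactamase reporter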; note: potency is the fitted concentration of half-maximal effect)
[7] = molecular target: Estrogen receptor (Homo sapiens) (UniProt P03372); assay: qHTS assay to identify small molecule agonists of the estrogen receptor alpha (ER-alpha) signaling pathway using the BG1 cell line (AID 743079); note: nearly all actives have a fitted effect of over 20% in size; note: potency is the fitted concentration of half-maximal effect
[8] = qHTS assay to identify small molecule antagonists of the estrogen receptor alpha (ER-alpha) signaling pathway using the BG1 cell line (AID 743080; calls by dose curve;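 note: BG1 cells stimulated with 17beta-estradiol alongside compound; series mostly up to about 70 µM; nearly all actives have a fitted effect of over 25% in size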)
Procedure, shortened: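 Quantitative HTS on the Tox21 10K library: BG1 cells with endogenous ER-alpha and ERE-luciferase reporter, 17beta-estradiol stimulation, 21.5 h compound exposure, luminescence endpoint with parallel fluorescence cytotoxicity counter-read.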

[9] = qHTS assay to identify small molecule antagonists of the estrogen receptor alpha (ER-alpha) signaling pathway using the BG1 cell line - cell viability counter screen (AID 743081);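 note: compound given together with 17beta-estradiol as the ER stimulus; series mostly up to about 70 µM; nearly all actives have a fitted effect of over 45% in size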
Aromatase (Homo sapiens) = Aromatase (Homo sapiens) (UniProt P11511); assay: qHTS assay to identify aromatase inhibitors (AID 743083); note: series mostly up to about 70 µM; nearly all actives have a fitted effect of over 55% in size

Measured: Potency

Estrogen receptor (Homo sapiens), sequence (P03372 whole entry, looked up): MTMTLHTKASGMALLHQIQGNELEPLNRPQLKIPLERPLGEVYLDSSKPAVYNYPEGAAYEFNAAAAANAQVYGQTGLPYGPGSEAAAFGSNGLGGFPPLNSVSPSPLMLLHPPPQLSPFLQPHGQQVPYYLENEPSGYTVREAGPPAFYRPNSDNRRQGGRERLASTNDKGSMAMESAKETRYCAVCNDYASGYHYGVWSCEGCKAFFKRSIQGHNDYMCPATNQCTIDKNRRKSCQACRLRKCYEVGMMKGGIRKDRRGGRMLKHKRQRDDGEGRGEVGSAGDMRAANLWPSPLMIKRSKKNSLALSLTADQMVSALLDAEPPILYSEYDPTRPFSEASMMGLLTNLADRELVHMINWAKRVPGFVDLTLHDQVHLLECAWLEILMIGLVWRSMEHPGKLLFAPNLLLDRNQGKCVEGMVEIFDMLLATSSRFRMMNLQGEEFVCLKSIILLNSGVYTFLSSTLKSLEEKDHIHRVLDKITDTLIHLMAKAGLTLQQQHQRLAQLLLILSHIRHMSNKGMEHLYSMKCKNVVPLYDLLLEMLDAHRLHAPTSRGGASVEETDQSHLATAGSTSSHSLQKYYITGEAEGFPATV
Aromatase (Homo sapiens), sequence (P11511 whole entry, looked up): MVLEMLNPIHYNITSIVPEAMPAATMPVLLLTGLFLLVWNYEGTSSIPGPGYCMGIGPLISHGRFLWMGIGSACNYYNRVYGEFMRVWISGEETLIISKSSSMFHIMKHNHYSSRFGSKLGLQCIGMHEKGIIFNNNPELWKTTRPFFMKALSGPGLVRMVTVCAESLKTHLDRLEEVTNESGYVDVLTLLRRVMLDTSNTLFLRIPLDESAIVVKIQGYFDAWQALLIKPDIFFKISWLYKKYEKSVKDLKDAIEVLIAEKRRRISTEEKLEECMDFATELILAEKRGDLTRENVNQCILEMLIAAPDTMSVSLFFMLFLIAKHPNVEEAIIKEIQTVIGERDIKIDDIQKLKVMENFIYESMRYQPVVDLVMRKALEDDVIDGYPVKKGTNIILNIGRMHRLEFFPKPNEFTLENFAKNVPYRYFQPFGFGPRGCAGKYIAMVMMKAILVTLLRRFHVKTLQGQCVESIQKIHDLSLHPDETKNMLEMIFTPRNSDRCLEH

CC(C)(C)CC(C)(C)N
inactive: all assays above

COC(=O)CCCCCCCCC(=O)OC
inactive: all assays above

CC(C)=CCC/C(C)=C/C(=O)O
inactive: all assays above

CC(C)(C)C(=O)/C=C/c1ccc(Cl)cc1
not listed: [8]
inactive: all other assays above

Nc1nc2c(ncn2CCC(CO)CO)c(=O)[nH]1
not listed: [8]
inactive: all other assays above

CCCCCC[C@@H](CCC)C(=O)O
not listed: [9]
inactive: all other assays above

C[C@H](O)C(=O)Nc1c(I)c(C(=O)NC(CO)CO)c(I)c(C(=O)NC(CO)CO)c1I
not listed: [8]
inactive: all other assays above

CCCCc1ccc2cccc(S(=O)(=O)O)c2c1
not listed: [8]
inactive: all other assays above

CN(C)C(=O)Nc1ccccc1
not listed: [8]
inactive: all other assays above

CCCCCOC(=O)Nc1nc(=O)n([C@@H]2O[C@H](C)[C@@H](O)[C@H]2O)cc1F
inactive: all assays above

CC(C)[C@H](N)C(=O)OCCOCn1cnc2c(=O)[nH]c(N)nc21
inactive: all assays above

CCCC(C)C(=O)O (configuration not stated)
inactive: all assays above

CC(C)c1cccc(C(C)C)c1N
not listed: [8]
inactive: all other assays above

CC(C)COC(=O)C(C)C
inactive: all assays above

C(=C(c1ccccc1)c1ccccc1)c1ccccc1
active: [4] 54.9 µM [inconclusive] | [6] 7.76 µM [inconclusive] | [7] 2.43 µM
not listed: [8]
inactive: all other assays above

CC1CCN(CCCC(=O)c2ccc(F)cc2)CC1
inactive: all assays above

C1COCCO1
not listed: [8]
inactive: all other assays above

Cc1ccc(Nc2ccc(O)c3c2C(=O)c2ccccc2C3=O)cc1
not listed: [8]
inactive: all other assays above

Cc1cc(C)cc(OCC2CNC(=O)O2)c1 (configuration not stated)
inactive: all assays above

NCCNC(=O)c1ccc(Cl)cn1
not listed: [8]
inactive: all other assays above

COc1cccc(Br)c1
inactive: all assays above

C=C[Si](OC)(OC)OC
inactive: all assays above

O=C(O)c1ccccc1-c1ccc(C(F)(F)F)cc1
not listed: [4]
inactive: all other assays above

C=CCn1c(=O)n([C@@H]2O[C@H](CO)[C@@H](O)[C@H]2O)c2nc(N)[nH]c(=O)c21
not listed: [8]
inactive: all other assays above

[O-][N+](=Nc1ccccc1)c1ccccc1
active: [7] 15 µM and 54.5 µM
not listed: [8]
inactive: all other assays above

C=C(C)C(=O)NCCC[N+](C)(C)C
not listed: [5]
inactive: all other assays above

C=C(C)C(=O)OCCCCCCCCCCCCCCCCCC
not listed: [5] | [7]
inactive: all other assays above

CCCCCCCCCCCCI
inactive: [1] | [2] | [3] | [5] | [9]

O=C(O)c1ccccc1S
not listed: [5] | [9]
inactive: all other assays above

Cc1c(C)n(CCN(C)C)c2ccc(C(=O)OCCN(C)C)cc12
inactive: [3] | [4] | [5] | [6] | Aromatase (Homo sapiens)
active: [1] 26.6 µM | [2] 21.1 µM

CSc1ccc(C=O)cc1
inactive: [1] | [2] | [3] | [5] | [9] | Aromatase (Homo sapiens)

CCCCN(CCO)CCO
not listed: [8]
inactive: all other assays above

O=S(=O)(O)c1ccccc1O
not listed: [5]
inactive: all other assays above

NC(=O)CCCCC1CCSS1 (configuration not stated)
active: [6] 0.239 µM [inconclusive] | [7] 0.0266 µM
not listed: [4]
inactive: all other assays above

O=C(O)CCNC(=O)c1ccc(N=Nc2ccc(O)c(C(=O)O)c2)cc1
not listed: [8] | [9]
inactive: all other assays above

CCCCC=O
inactive: [1] | [2] | [3] | [5] | [9]

Cc1ccc(N)cc1[N+](=O)[O-]
inactive: [1] | [2] | [3] | [5] | [9]

CCCC=O
inactive: [1] | [2] | [3] | [5] | [9] | Aromatase (Homo sapiens)

OC/C=C/c1ccccc1
inactive: [1] | [2] | [3] | [5] | [9] | Aromatase (Homo sapiens)

CCn1cc(C(=O)O)c(=O)c2cc(F)c(N3CCN(C)CC3)cc21
not listed: [4]
inactive: all other assays above

CC(C)CCCC(C)CCCC(C)CCCCC(C)CCCC(C)CCCC(C)C (configuration not stated)
inactive: [1] | [2] | [3] | [5] | [9] | Aromatase (Homo sapiens)

CCCCCCCCCCC1CO1 (configuration not stated)
inactive: [1] | [2] | [3] | [5] | [9] | Aromatase (Homo sapiens)

Cc1onc(-c2ccccc2)c1-c1ccc(S(N)(=O)=O)cc1
inactive: [1] | [2] | [3] | [5] | [9] | Aromatase (Homo sapiens)

CCCOCC(C)OCC(C)O (configuration not stated)
inactive: [1] | [2] | [3] | [5] | [9] | Aromatase (Homo sapiens)

CC(=O)N[C@@H](CCC(N)=O)C(=O)O
not listed: [8] | [9]
inactive: all other assays above

CCCCc1ccc(N)cc1
not listed: [7] | [8]
inactive: all other assays above

N#CCN(CC#N)CCN(CC#N)CC#N
inactive: [1] | [2] | [3] | [5] | [9]

COCc1ccc(COC)cc1
not listed: [8]
inactive: all other assays above

CC(=O)O[C@H](CC(=O)[O-])C[N+](C)(C)C
not listed: [8]
inactive: all other assays above

OCCCCCCO
inactive: [1] | [2] | [3] | [5] | [9] | Aromatase (Homo sapiens)

CC1=CC(C)C(C=O)C(C)C1 (configuration not stated)
not listed: [5]
inactive: all other assays above

CCCCCCCCC=O
inactive: [1] | [2] | [3] | [5] | [7] | [9]

CCCCCCOC(=O)c1ccccc1O
not listed: [7] | [8]
inactive: all other assays above

N#CCc1ccccc1[N+](=O)[O-]
inactive: [1] | [2] | [3] | [5] | [9] | Aromatase (Homo sapiens)

CCCCCN(CCCCC)C(=O)C(CCC(=O)O)NC(=O)c1ccc(Cl)c(Cl)c1 (configuration not stated)
not listed: [4] | [7]
inactive: all other assays above

C=C(C)C(=O)OCCC(C)OC(=O)C(=C)C (configuration not stated)
not listed: [8]
inactive: all other assays above

CCCC(=O)O[C@]1(C(=O)CCl)[C@@H](C)C[C@H]2[C@@H]3CCC4=CC(=O)C=C[C@]4(C)[C@@]3(F)C(=O)C[C@@]21C
active: [2] 11.9 µM
not listed: [4] | [8] | [9]
inactive: all other assays above

COC(=O)CCCC(=O)O
not listed: [4]
inactive: all other assays above

Cc1cc(C)c(NC(=O)CN(CC(=O)O)CC(=O)O)c(C)c1Br
inactive: [1] | [2] | [3] | [5] | [9] | Aromatase (Homo sapiens)

OC1OC[C@@H](O)[C@H](O)[C@H]1O (some centres not stated)
inactive: [1] | [2] | [3] | [9] | Aromatase (Homo sapiens)
